# In ChEMBL document CHEMBL4513216, “Probing the Open Global Health Chemical Diversity Library for Multistage-Active Starting Points for Next-Generation Antimalarials” (ACS Infect Dis, 2020):
# Out of some 69,000 compounds screened, about 8,600 (12%) showed an effect of 50% or more. The entries come from a sample that favours strong results as a whole.
# Test system: Plasmodium berghei
# Assay: Screen against P. berghei liver stage (PbLuc), transformed with Luciferase, at 10uM
# Assay type: functional, HepG2
# Conditions: tested at 10 uM
row,SMILES,INHIBITION
1,O=C1[C@H]2CN(S(=O)(=O)C3CC3)C[C@H]2CN1Cc1cccnc1,15.4%
2,CCN(C(=O)COc1nc(Cc2ccc(F)cc2)no1)C1CC1,-50.7%
3,COc1ccc(C(=O)COc2coc(CN3CCSCC3)cc2=O)cc1,15.1%
4,CCc1nnc(CN(CC)C(=O)C2CC(=O)N(C(C)(C)C)C2)o1 (stereo unspecified),35.8%
5,CN(C)C(=O)CN1CCC2(CCCN(Cc3cccn3C)C2)C1=O (stereo unspecified),-10.2%
6,O=C(O)c1ccccc1-n1cnc(CN2CCc3ccccc3C2)c1,12.8%
7,CNc1ncc(CN(C)Cc2cc(O)c3cccc(Cl)c3n2)cn1,60.4%
8,CN(Cc1ccccc1)C(=O)CS(=O)(=O)Cc1ccc(Cl)c(Cl)c1,-35.7%
9,CC(=O)Nc1ncc(S(=O)(=O)Nc2ccc3c(c2)OCCO3)s1,81.4%
10,O=c1cc(C2CCNCC2)nc(CCc2ccccn2)[nH]1,-0.273%
11,O=C(Cc1ccccn1)NCC1OCCc2cn(CC3CC3)nc21 (stereo unspecified),3.25%
12,Cc1ccccc1C(=O)NCc1ccnc(N(C)C)c1,24%
13,NC(=O)c1cc(C2CCCN(C(=O)CCc3ccncc3)C2)n[nH]1 (stereo unspecified),-51.5%
14,CN1CCCC(CNC(=O)N(C)Cc2ccc(Cl)c(F)c2)C1 (stereo unspecified),31%
15,CCC(O)CN1CCN(C(=O)c2ccn(-c3ccccc3)n2)CC1 (stereo unspecified),2.3%
16,CC1(C(=O)NCCc2ccc(F)cc2)CCOCC1,54%
17,COc1ccc(C(C)NCc2ccsc2)cc1Cn1cccn1 (stereo unspecified),10.6%
18,CN(C)C(C(=O)N1CCN(CCn2cccc2)CC1)c1cccc(F)c1 (stereo unspecified),44.7%
19,CN(C)c1ccc(CC2CCN(c3cnccn3)CC2)nn1,-18.8%
20,Cc1cnc(-n2cnnc2)c(-c2cccc3c2CCNC3)c1,53.3%
21,N#Cc1cc(F)c(NCc2ccc(F)cc2)c(F)c1,51.7%
22,CN(CC(=O)N1CCN(c2cnccn2)CC1)c1ccc(Cl)cn1,-1.38%

row,SMILES,INHIBITION
1,O=C(c1ccco1)N1CCO[C@@H]2CN(c3ccccn3)CC[C@@H]2C1,-26.5%
2,Cc1ccc2[nH]c(C3CCN(CC(N)=O)CC3)nc2c1,-9.51%
3,Cc1cnc(N2C[C@H]3CCN(CC4CC4)C[C@H]3C2)nc1,-21.7%
4,Cc1ccc(-c2n[nH]cc2CNCCn2cccn2)o1,77.6%
5,CN(C)CCNc1cc(-c2ccccc2C(N)=O)c2cc[nH]c2n1,15.8%
6,COCC1CCN(S(=O)(=O)c2ccc(C(=O)NCC(F)F)cc2)C1 (stereo unspecified),10.6%
7,CN(C)c1cccc(C(=O)NCC2(O)CCOCC2)c1,58.3%
8,NC(=O)c1cc(CC2CCCN(c3cnccn3)C2)ncn1 (stereo unspecified),-32.7%
9,O=C(c1cnccn1)N1CCCC2(CCCN2Cc2cccnc2)C1 (stereo unspecified),-8.85%
10,CCCNCc1cn(C)nc1-c1cccnc1,2.74%
11,COCC(=O)N1CCCCC1c1nc(N(C)C)ncc1-c1cc(C)no1 (stereo unspecified),17.435%
12,CCOc1nnc(CN(CC)CC(=O)NC(C)C)s1,39.9%
13,O=C1NC2(CCNCC2)CC1c1ccccc1 (stereo unspecified),49.7%
14,Cc1cc(C2CCCN(Cc3nnc(Cc4ccccc4)o3)C2)n[nH]1 (stereo unspecified),17%
15,CCN(Cc1noc(CC(C)C)n1)Cc1ccccc1Cl,50.8%
16,CN(C)S(=O)(=O)N1CC[C@H]2OCC[C@@]2(COc2cccnc2)C1,33%
17,CO[C@@H]1CC[C@@H](N(C)C(=O)c2cn3cc(C)ccc3n2)[C@H]1O,-2.65%
18,CC(=O)N1[C@H](CN(C)C)C[C@@H]2CN(C(=O)c3occc3C)CC[C@@H]21,12.4%
19,O=C(CSCc1ccccn1)N(Cc1ccsc1)C1CC1,36.2%
20,CCS(=O)(=O)N1CC(=O)N(CCOc2ccccc2)CC(O)C1 (stereo unspecified),-10.3%
21,Cc1cnn(CCNCC(O)COc2cccc(C(F)(F)F)c2)c1 (stereo unspecified),37.4%
22,Cc1csc2c(=O)n(CCSc3cnn[nH]3)cnc12,18.5%

row,SMILES,INHIBITION
1,COc1ccc(CN2CCCC3(CCN(c4ccsc4)C3=O)C2)cc1 (stereo unspecified),72.8%
2,CCn1nc(C)cc1C(=O)NCc1cc(N(C)C)nc2ccccc12,54.4%
3,COCCC(=O)N1CC[C@@H]2O[C@@H](C)C[C@H]2C1,18.8%
4,Cc1ccsc1CN(C)c1cc(N2CCCC2CO)ncn1 (stereo unspecified),18.6%
5,COCCn1ccc(=O)c(OCC(=O)Nc2ccc(OC)c(Cl)c2)c1C,-38%
6,Cc1nc(C)c(S(=O)(=O)NC(=O)c2ccoc2)s1,64.4%
7,CCS(=O)(=O)c1ccc2c(c1)N1CCS(=O)(=O)N=C1O2,20.1%
8,CCCC(=O)N1CCCC(c2cc3cccnc3c(O)n2)C1 (stereo unspecified),25.8%
9,O=C(NCCCn1nc2ccccn2c1=O)NCc1ccccc1,-9.76%
10,COCCN1C(=O)CC(c2cccnc2)C12CCN(C(=O)C1CC1)CC2 (stereo unspecified),24%
11,CC(=O)Nc1nc(C(=O)N2CCCC(n3nc(C)nc3C)C2)cs1 (stereo unspecified),53.9%
12,Cc1nc(C)c(CC(=O)Nc2nnc(C3CC3)s2)c(=O)[nH]1,-0.18%
13,O=C1NC2(CCN(C(=O)c3ccnnc3)CC2)CC1c1ccccc1 (stereo unspecified),-16.9%
14,CCc1nnc(NCc2cccc(OC)c2OC)o1,50.2%
15,O=S1(=O)c2ccccc2C(O)CN1CCO (stereo unspecified),-5.77%
16,Cc1ccccc1CSc1nc(N)cc(N2CCOC(C(N)=O)C2)n1 (stereo unspecified),-19.2%
17,CC1CCC(NC(=O)CNC2(c3ccc(Br)cc3)CCOCC2)CC1 (stereo unspecified),12.8%
18,CCN(CC)c1ncc(Cl)c(C(=O)NC2CCc3nccn3C2)n1 (stereo unspecified),76.7%
19,c1nc(N2CCCC(Cn3cncn3)C2)c2ccsc2n1 (stereo unspecified),-17.3%
20,CC(C)c1nnc(NC(=O)NC2CCOc3ccccc32)s1 (stereo unspecified),32.2%
21,CCOc1ccc(OC2CCCN(c3cnn(C)c3)C2=O)cc1 (stereo unspecified),25.8%
22,CC(C)(N)c1cn(C2CCN(c3ncccc3Cl)CC2)nn1,30.4%

row,SMILES,INHIBITION
1,CN1C(=N)NC(=O)/C1=C/c1ccc(-c2ccc(Br)cc2)o1,10.1%
2,Cc1cccc(C(=O)N2CCn3cc(CN4CCCCC4)nc3C2)n1,49.7%
3,COc1c(C2CCCN2Cc2nc(C)c(C)o2)c(C)nn1C (stereo unspecified),11.2%
4,FC1(F)CCN(Cc2ccncc2)CC12CCN(Cc1ccccn1)C2 (stereo unspecified),48.9%
5,O=C(O)COc1ccc(Cl)cc1CN1CCC2(CCOCC2)CC1,64.5%
6,O=C(COc1coc(CN2CCCCC2)cc1=O)c1ccc(Cl)cc1,38.3%
7,CN1CCN(CC2CC2)C(=O)c2cnc(N3CCCC3)nc21,11%
8,Cc1ccc(Sc2ccc(CN3CCC4(CC3)NCCNC4=O)o2)cc1,66.1%
9,CC(C)N1[C@H](Cn2cccn2)C[C@@H]2CN(Cc3ccoc3)CC[C@@H]21,57.9%
10,CNC(=O)c1cc2c(nc1NCC1CC1)CCN(S(C)(=O)=O)CC2,-8.94%
11,CN(C)c1ncc(-c2cc(C(=O)NC(C)(C)CO)n(CC3CC3)c2)cn1,-21.1%
12,c1cncc(OCC2CN(Cc3ccsc3)Cc3nccn3C2)c1 (stereo unspecified),39.2%
13,Cc1noc(C)c1C(=O)NCc1ccc(N2CCCCCC2)nc1,25.6%
14,CC1COCCN1C(=O)c1cnccn1 (stereo unspecified),53.5%
15,CCOCCC(=O)N1CCCC(c2ncc[nH]2)C1 (stereo unspecified),48.1%
16,CC(=O)Nc1c(C)cnn1Cc1cc(F)ccc1F,-8.21%
17,O=c1[nH]c(COc2ccc(Cl)cc2)nc2c1CCNC2,-9.66%
18,CC(C)C1CCC(N2CCN(CCS(C)(=O)=O)CC2)CC1 (stereo unspecified),32.9%
19,Cc1ccc(OCC2CCCN(Cc3ccc(CO)o3)C2)cc1 (stereo unspecified),22.3%
20,CN(C)C(=O)C1CCC2(CCN(C(=O)Nc3cccc(F)c3)CC2)O1 (stereo unspecified),18.6%
21,O=C(N[C@@H]1CC[C@@H](N2CCCC2)[C@@H]1O)c1cc2cccc(F)c2[nH]1,-0.232%
22,Cc1nc(CN2CCCC2c2noc(C3CC3)n2)oc1C (stereo unspecified),49.35%

row,SMILES,INHIBITION
1,Cc1cc(C(=O)N(C)Cc2cccs2)nc(N2CCCCC2)n1,52.4%
2,CCNC(=O)CCC(=O)NC1(c2cccc(C(F)(F)F)c2)CCC1,23.9%
3,COCCN1Cc2nccn2CC(COCc2csc(C)n2)C1 (stereo unspecified),29.5%
4,O=C(CC(SC1CCCCC1)C(=O)O)c1ccc(Cl)cc1 (stereo unspecified),6.83%
5,COc1cc(S(=O)(=O)N2CCc3cc(Br)ccc32)cc(C(=O)O)c1OC,62.6%
6,Cc1occc(=O)c1OCc1noc(C(=O)NC2CCCC2)n1,6.67%
7,Cc1c(C(C)N)cnn1-c1ccccn1 (stereo unspecified),-12.1%
8,OC(CN1CCN(Cc2cccnc2)CC1)c1cccs1 (stereo unspecified),10.1%
9,CCCn1c(NC(=O)CNC(=O)OCC)nc2ccccc21,-3.74%
10,COc1c(CNCC(O)COc2ccc3c(c2)OCO3)c(C)nn1C (stereo unspecified),21.5%
11,c1nc(CN2CCCC(Cc3ccc(NC4CCCC4)nn3)C2)c[nH]1 (stereo unspecified),13.7%
12,Cn1cc(CN2CC[C@@H](NS(C)(=O)=O)[C@@H]2Cc2cccnc2)cn1,54.4%
13,c1cnc(-c2nc(CNC3CCc4ncnn4C3)cs2)nc1 (stereo unspecified),-25.75%
14,CCN1CCCC12CCN(C(=O)c1ccsc1)CC2,36.9%
15,COc1ccc(S(=O)(=O)Nc2cnc(N(C)C)nc2)cc1,40.6%
16,Cc1c(S(=O)(=O)N(CCc2ccccc2)Cc2ccn(C)n2)cnn1C,41.9%
17,c1ccc(-n2cc(CNC3CCc4ncnn4C3)cn2)cc1 (stereo unspecified),11.6%
18,N#CCCn1cnc2c(Br)cccc2c1=O,33.6%
